Tests used:
Test in all cases: log2 ratio of Biotin-Ahx-Ub-VS probe labelling (fragment/DMSO); higher = less target engagement (more negative = stronger competition), active = hit call of the paper (q ≤ 0.05, log2 ratio ≤ -1)
Conditions in all cases: compound concentration: 200 uM; treatment time: 3 h
[1] = target: T1, USP19 (UniProt O94966)
T1 sequence (whole entry): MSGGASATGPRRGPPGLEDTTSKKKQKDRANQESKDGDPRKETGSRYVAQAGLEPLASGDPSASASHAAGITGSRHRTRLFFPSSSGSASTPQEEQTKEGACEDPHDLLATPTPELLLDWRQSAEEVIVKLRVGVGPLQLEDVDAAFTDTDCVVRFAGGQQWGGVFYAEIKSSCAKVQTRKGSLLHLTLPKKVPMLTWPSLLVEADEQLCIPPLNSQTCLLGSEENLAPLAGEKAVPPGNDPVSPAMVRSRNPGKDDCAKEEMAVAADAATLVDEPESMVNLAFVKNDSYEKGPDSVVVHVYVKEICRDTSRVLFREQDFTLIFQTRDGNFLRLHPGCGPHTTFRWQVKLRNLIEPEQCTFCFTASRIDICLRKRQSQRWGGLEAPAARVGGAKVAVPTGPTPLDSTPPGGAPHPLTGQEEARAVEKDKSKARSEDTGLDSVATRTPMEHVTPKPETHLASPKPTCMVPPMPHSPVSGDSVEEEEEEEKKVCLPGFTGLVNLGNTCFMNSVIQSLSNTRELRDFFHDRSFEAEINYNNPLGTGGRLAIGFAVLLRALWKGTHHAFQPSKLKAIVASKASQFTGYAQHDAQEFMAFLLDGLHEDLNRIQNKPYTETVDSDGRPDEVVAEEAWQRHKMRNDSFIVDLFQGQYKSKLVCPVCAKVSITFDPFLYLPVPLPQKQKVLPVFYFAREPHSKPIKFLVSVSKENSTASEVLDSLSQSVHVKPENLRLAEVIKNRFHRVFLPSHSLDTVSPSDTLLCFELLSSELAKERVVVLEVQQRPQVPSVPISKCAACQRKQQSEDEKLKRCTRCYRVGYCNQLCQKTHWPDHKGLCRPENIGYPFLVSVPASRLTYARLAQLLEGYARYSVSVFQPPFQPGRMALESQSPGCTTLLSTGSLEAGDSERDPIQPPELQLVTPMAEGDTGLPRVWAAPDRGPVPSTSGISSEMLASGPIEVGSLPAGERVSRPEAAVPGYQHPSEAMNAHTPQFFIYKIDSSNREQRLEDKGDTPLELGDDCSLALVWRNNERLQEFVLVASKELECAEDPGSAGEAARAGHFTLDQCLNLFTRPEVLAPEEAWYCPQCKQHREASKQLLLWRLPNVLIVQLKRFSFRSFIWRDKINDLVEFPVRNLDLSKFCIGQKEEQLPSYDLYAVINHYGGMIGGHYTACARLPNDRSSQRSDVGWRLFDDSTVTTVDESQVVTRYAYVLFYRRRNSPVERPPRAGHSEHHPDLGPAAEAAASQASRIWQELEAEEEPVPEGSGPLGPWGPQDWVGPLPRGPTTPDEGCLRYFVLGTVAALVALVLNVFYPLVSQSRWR
Procedure, shortened: (§1)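 The table lists average log2 ratios of fragment over vehicle, from an unpaired t-test on global-median-normalised Spectronaut label-free quantities. Proteins with ≥2 unique peptides were used. Samples were HEK293T lysate (495 µg) treated in triplicate with fragment at 200 µM or vehicle for 3 h, then with Biotin-Ahx-Ub-VS (0.5 µM final) for 1 h, with labelled DUBs NeutrAvidin-enriched and run by diaPASEF LC-MS/MS.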

[2] = target: T2, USP22 (UniProt Q9UPT9)
T2 sequence (whole entry): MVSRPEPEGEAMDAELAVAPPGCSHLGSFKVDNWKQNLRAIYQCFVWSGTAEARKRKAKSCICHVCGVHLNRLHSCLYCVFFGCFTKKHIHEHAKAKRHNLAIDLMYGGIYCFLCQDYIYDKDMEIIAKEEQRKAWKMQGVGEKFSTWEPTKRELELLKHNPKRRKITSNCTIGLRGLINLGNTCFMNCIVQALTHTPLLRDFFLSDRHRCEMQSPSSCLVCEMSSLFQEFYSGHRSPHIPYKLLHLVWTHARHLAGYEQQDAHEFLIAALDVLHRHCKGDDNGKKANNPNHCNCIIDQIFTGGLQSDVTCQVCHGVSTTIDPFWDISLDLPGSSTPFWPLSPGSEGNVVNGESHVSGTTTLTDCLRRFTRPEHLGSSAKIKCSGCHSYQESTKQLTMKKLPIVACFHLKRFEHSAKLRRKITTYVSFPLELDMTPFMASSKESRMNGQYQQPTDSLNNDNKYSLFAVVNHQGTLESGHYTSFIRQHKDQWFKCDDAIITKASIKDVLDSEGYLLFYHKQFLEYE
Procedure, shortened: as §1

[3] = target: USP24 (UniProt Q9UPU5)
USP24, sequence (Q9UPU5 whole entry): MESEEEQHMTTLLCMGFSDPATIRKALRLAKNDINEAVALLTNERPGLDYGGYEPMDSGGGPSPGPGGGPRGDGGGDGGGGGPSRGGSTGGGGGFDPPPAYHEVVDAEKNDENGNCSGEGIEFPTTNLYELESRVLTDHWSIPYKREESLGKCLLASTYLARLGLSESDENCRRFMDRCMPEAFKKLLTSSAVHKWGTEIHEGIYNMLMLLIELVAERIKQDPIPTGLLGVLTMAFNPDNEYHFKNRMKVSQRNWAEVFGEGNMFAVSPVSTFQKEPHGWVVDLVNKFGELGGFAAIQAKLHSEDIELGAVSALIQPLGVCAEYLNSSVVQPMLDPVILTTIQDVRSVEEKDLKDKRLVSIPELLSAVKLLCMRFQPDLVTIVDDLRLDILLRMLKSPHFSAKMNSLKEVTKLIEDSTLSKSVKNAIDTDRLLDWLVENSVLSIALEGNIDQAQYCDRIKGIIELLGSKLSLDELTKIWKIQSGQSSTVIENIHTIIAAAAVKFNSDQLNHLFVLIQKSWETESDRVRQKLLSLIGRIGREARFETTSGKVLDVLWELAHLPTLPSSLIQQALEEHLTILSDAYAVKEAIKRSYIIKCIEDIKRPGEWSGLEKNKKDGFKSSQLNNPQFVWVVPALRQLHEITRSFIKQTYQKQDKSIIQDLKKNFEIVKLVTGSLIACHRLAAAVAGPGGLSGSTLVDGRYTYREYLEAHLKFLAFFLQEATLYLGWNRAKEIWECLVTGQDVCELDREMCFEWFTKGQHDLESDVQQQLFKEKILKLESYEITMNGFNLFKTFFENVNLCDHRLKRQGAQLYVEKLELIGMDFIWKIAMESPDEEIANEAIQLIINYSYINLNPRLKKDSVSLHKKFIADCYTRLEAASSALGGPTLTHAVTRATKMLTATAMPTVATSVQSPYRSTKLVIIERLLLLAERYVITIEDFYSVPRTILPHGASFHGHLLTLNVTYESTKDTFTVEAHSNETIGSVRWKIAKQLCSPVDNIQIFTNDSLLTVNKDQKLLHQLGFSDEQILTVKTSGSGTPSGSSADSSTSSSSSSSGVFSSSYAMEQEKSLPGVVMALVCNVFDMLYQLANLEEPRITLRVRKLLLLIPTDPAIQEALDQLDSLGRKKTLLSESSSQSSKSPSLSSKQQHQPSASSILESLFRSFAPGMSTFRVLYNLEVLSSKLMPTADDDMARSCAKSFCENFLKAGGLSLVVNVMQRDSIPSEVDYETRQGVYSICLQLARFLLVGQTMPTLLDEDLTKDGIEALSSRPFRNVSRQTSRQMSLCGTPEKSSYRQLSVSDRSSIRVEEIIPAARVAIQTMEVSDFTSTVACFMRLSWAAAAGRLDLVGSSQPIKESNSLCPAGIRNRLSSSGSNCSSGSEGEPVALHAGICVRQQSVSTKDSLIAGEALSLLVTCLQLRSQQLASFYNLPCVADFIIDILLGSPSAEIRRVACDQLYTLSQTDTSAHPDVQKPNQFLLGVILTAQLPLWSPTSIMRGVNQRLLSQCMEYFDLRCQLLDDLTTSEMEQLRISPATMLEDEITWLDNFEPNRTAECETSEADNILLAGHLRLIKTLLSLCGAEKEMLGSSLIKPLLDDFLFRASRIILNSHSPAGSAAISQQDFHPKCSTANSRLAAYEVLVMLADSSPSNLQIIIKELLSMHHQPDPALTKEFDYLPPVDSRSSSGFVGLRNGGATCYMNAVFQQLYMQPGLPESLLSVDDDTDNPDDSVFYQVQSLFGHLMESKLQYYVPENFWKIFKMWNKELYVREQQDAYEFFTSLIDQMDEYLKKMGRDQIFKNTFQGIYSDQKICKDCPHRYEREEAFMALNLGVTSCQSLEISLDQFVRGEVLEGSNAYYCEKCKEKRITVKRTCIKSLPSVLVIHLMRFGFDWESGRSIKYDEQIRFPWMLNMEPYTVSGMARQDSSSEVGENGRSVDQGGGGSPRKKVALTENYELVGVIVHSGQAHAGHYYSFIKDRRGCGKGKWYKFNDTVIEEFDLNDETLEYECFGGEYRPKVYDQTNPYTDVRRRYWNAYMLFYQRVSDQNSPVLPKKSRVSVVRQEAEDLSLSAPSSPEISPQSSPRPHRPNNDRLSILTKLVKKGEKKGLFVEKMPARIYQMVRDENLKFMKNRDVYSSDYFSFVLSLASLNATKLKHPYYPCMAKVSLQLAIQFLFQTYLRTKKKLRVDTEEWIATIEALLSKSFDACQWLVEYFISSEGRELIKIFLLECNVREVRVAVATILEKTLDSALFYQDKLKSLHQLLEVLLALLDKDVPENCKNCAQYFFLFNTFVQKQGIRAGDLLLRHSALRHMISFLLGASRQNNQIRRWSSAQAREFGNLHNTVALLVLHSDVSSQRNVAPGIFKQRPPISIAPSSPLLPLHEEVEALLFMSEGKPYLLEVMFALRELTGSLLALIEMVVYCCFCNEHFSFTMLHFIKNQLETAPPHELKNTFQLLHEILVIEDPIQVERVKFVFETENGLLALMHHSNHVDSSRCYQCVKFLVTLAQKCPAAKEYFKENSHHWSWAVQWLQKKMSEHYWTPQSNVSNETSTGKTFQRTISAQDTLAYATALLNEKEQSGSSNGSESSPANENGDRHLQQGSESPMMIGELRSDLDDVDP
Procedure, shortened: as §1

[4] = target: T3, USP25 (UniProt Q9UHP3)
T3 sequence (whole entry): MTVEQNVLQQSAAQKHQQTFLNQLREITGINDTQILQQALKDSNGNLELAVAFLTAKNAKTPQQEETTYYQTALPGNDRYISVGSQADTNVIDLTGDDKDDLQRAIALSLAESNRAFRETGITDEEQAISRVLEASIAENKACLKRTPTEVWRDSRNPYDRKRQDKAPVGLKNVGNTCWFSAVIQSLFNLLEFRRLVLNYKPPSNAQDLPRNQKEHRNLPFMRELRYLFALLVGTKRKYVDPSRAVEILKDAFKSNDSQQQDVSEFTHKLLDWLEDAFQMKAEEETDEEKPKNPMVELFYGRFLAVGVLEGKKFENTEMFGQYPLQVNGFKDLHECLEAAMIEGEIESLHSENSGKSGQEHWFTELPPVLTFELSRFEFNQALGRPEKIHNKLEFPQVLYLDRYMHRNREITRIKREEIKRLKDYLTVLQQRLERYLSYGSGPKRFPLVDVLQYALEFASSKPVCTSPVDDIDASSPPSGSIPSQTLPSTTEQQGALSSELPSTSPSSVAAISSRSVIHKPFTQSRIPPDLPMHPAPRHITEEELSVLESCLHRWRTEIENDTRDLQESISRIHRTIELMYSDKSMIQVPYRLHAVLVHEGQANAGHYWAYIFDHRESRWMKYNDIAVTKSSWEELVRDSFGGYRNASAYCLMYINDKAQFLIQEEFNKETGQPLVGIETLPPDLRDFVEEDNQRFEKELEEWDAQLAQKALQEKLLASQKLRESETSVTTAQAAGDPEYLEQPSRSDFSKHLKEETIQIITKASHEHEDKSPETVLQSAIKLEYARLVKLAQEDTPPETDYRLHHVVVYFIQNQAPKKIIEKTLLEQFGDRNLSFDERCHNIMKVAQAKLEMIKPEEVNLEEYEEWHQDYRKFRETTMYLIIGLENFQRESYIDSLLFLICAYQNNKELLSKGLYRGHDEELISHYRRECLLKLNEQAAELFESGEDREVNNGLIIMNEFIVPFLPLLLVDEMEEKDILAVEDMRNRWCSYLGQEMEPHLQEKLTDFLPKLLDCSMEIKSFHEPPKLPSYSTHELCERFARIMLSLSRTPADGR
Procedure, shortened: as §1

[5] = target: T4, USP28 (UniProt Q96RU2)
T4 sequence (whole entry): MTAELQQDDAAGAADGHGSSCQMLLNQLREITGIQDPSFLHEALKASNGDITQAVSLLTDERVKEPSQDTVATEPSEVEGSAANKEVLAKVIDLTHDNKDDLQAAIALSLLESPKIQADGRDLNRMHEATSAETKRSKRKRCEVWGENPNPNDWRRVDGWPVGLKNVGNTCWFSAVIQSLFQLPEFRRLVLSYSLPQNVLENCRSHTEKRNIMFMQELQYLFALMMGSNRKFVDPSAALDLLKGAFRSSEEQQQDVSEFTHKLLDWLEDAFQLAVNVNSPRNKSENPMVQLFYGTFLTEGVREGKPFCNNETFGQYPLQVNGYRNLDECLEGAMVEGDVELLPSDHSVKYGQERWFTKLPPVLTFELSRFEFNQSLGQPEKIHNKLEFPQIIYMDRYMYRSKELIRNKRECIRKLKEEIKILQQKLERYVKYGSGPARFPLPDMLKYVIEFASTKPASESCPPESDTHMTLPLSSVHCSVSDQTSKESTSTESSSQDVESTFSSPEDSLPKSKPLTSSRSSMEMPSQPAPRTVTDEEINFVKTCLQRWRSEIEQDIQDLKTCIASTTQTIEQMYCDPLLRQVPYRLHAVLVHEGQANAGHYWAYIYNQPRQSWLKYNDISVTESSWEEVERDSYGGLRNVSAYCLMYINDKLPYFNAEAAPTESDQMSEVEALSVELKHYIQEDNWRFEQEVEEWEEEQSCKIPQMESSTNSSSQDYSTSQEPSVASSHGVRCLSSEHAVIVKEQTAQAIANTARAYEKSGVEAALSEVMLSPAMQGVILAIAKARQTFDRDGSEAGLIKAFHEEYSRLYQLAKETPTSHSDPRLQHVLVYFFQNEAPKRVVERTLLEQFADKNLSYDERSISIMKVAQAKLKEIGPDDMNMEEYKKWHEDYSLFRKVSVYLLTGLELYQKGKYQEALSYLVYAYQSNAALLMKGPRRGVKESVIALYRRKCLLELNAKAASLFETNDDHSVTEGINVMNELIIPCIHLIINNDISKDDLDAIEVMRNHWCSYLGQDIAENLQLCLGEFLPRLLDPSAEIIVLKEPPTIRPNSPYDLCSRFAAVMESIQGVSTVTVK
Procedure, shortened: as §1

Measured: log2 ratio of Biotin-Ahx-Ub-VS probe labelling

Cl.O=C(CCl)N1CCN(Cc2ccccc2)CC1
inactive: [1] -0.21 | [2] -0.403 | [3] -0.611 | [4] -0.226 | [5] -0.511

Reference: the supplement of paper PMC11732987, “Enantioselective OTUD7B fragment discovery through chemoproteomics screening and high-throughput optimisation” (Communications Chemistry, 2025)
